Source: PubChem BioAssay (NCATS)
Inconclusive results are not listed. Active and inactive are the calls of the source. The call rests on the fitted dose curve; in most records, active means well fitted inhibition curve with a large enough effect; inconclusive means small, poorly fitted or top-dose-only effect; inactive means no such curve, though single readings can be large or run the other way.
Potency means the concentration at half of the fitted maximal effect.

Each compound was assayed against Endonuclease 4 (Escherichia coli (strain K12)) (UniProt P0A6C1) (assay: Counterscreen for APE1 Inhibitors: qHTS Validation Assay for Inhibitors of Endonuclease IV (AID 1708)). Details: E. coli endonuclease IV, DNA cleavage fluorescence; series mostly up to 57.1 µM; activity change, negative = inhibition: at the top concentration.
Description: Assay Provider: David M. Wilson, III, National Institute on Aging, NIH
Screening Center PI: Austin, C.P.
Screening Center: NIH Chemical Genomics Center [NCGC]
Escherichia coli endonuclease IV (Endo IV) is the key member of the AP endonuclease superfamily that catalyzes the cleavage of damaged DNA backbone immediately 5' of an AP site. E. coli EndoIV has the same functional activities as human APE1 but has no sequence or structural homology to the human protein. Herein, we utilize E. coli EndoIV to counter screen compound libraries as part of a high-throughput campaign for APE1 inhibitor identification. A concentration-response screen of the LOPAC1280 collection was performed under experimental conditions identical to those used in the APE1 screen.
Inhibition of APE1 activity was screened by utilizing double-stranded short substrate containing tetrahydrofuran (THF) abasic site labeled with rhodamine-type fluorophore (TAMRA) at the 5'-end and with non-fluorescent Black Hole Quencher-2 (BHQ-2) at the opposing 3'-end. An increase in the fluorescence intensity due to incision of the abasic site by APE1 was used to measure the enzyme activity.
Buffer: 50 mM Tris-HCl (pH 7.5) containing 50mM NaCl, 2 mM MgCl2, 1 mM DTT and 0.01% Tween-20.
Buffer in columns 3 and 4 as negative control (no enzyme).
Substrate: 50 nM final concentration of TAMRA/BHQ-2 substrate dispensed throughout the plate.
Enzyme: 2 nM E. coli EndoIV final concentration in columns 1, 2, 5-48. Column 1 is neutral (100% activity).
Control: Pintool transfer of control inhibitor NSC-13755 to column 2 of all assay plates. Two-fold, 16 pt dilution in duplicate to produce final concentrations in the 5.75 uM - 0.175 nM range.
Three uL of enzyme were dispensed to 1536-well Greiner black solid bottom plates. Compounds (23 nL) were transferred via Kalypsys pintool. The plates were incubated for 15 min at room temperature, and then 1 uL of substrate solution was added to start the reaction. The plates were immediately transferred into ViewLux High-throughput CCD imager (Perkin-Elmer) in order to measure the reaction progress in kinetic mode (three reads every 60 seconds) using 525 nm excitation and 598 nm emission fluorescence protocol. The fluorescence intensity difference between the third and the first time points was used to compute reaction progress.
With NC(CP(=O)(O)O)C(=O)O (stereo not given) the “activity change, negative = inhibition” value was -12% (inactive). For NC1CC1c1ccccc1 (stereo not given), the “activity change, negative = inhibition” value was -0.964% (inactive). NC(=NCCC[C@H](N)C(=O)O)N[N+](=O)[O-] was tested, and the “activity change, negative = inhibition” value was -7.87% (inactive). In the case of COc1cc(C(O)CN)ccc1O (stereo not given), the “activity change, negative = inhibition” value is reported as -7.55% (inactive). With NCCc1c[nH]c2ccccc12 the “activity change, negative = inhibition” value was -1.29% (inactive). For CC(=O)[C@H]1CCC2C3CC[C@H]4C[C@H](O)CC[C@]4(C)C3CC[C@@]21C (stereo not given in full), the “activity change, negative = inhibition” value was -6.83% (inactive). For Cc1nccc2c1[nH]c1ccccc12, the “activity change, negative = inhibition” value was -9.16% (inactive). With CNCCc1c[nH]c2ccc(O)cc12 the “activity change, negative = inhibition” value was -5.78% (inactive). CC(=O)NCCc1c[nH]c2ccccc12 was tested, and the “activity change, negative = inhibition” value was -4.9% (inactive). In the case of NC1CCc2cc(O)c(O)cc2C1 (stereo not given), the “activity change, negative = inhibition” value is reported as 2.81% (inactive). C[N+](C)(C)CC(=O)O was tested, and the “activity change, negative = inhibition” value was 1.93% (inactive). With CC1=NN=C(c2ccc(N)cc2)c2cc3c(cc2C1)OCO3 the “activity change, negative = inhibition” value was -5.38% (inactive). c1ccc2sc(C3(N4CCCCC4)CCCCC3)cc2c1 was tested, and the “activity change, negative = inhibition” value was -10.6% (inactive). Cc1nc(-c2ccc(-c3ccc(C(=O)N4CCc5cc6c(cc54)C4(CCN(C)CC4)CO6)cc3)c(C)c2)no1 was tested, and the “activity change, negative = inhibition” value was -7.79% (inactive). For CC(C)Oc1cccnc1N(C)C1CCN(Cc2ccccc2)CC1, the “activity change, negative = inhibition” value was 38.9% (inactive). CNCCc1ccc(O)c(O)c1 was tested, and the “activity change, negative = inhibition” value was 16.3% (inactive). With Clc1cnc(Oc2ccc(Oc3ncc(Cl)cc3Cl)cc2)c(Cl)c1 the “activity change, negative = inhibition” value was -5.54% (inactive). In the case of NCc1cc(=O)[nH]o1, the “activity change, negative = inhibition” value is reported as -6.59% (inactive). With CCCN1CCO[C@@H]2c3cc(O)ccc3OC[C@H]21 the “activity change, negative = inhibition” value was -5.54% (inactive). C=CCN1CC[C@]23CCCCC2[C@H]1Cc1ccc(O)cc13 (stereo not given in full) was tested, and the “activity change, negative = inhibition” value was -0.803% (inactive). With C[C@]12CCC3C(CC[C@H]4C[C@H](O)CC[C@]34C)C1CC[C@@H]2C(=O)CO (stereo not given in full) the “activity change, negative = inhibition” value was -7.07% (inactive). CN1C2CCC1CC(OC(=O)c1cc(Cl)cc(Cl)c1)C2 (stereo not given) was tested, and the “activity change, negative = inhibition” value was -7.39% (inactive). With c1ccc(CCCN2CCN(CCOC(c3ccccc3)c3ccccc3)CC2)cc1 the “activity change, negative = inhibition” value was 17.3% (inactive). For CC[C@@]1(O)C(=O)OCc2c1cc1n(c2=O)Cc2cc3ccccc3nc2-1, the “activity change, negative = inhibition” value was -1.93% (inactive). For CN[C@@H](C)[C@H](O)c1ccccc1, the “activity change, negative = inhibition” value was -0.723% (inactive). For CC[C@@H]1C(=O)OC[C@@H]1Cc1cncn1C, the Potency was “inactive”. For CCCN1CCC[C@H](c2cccc(O)c2)C1, the “activity change, negative = inhibition” value was -12.2% (inactive). O=C(O)CC[N+](=O)[O-] was tested, and the “activity change, negative = inhibition” value was -9.64% (inactive). C[C@]12N[C@H](Cc3ccccc31)c1ccccc12 was tested, and the “activity change, negative = inhibition” value was -5.38% (inactive). In the case of CC(Cc1ccc(O)cc1)NCC(O)c1cc(O)cc(O)c1 (stereo not given), the “activity change, negative = inhibition” value is reported as -8.51% (inactive). For C[N+]1(C)C2CCC1CC(OC(=O)C(CO)c1ccccc1)C2 (stereo not given), the “activity change, negative = inhibition” value was 0.643% (inactive). COc1ccc2c(c[n+](C)c3c4cc5c(cc4ccc23)OCO5)c1OC was tested, and the “activity change, negative = inhibition” value was -8.19% (inactive). For C[C@@H]1O[C@H](C[N+](C)(C)C)C[C@H]1O, the “activity change, negative = inhibition” value was -2.97% (inactive). In the case of CCCN(CCC)[C@@H]1CCc2ccc(O)cc2C1, the “activity change, negative = inhibition” value is reported as -6.67% (inactive). With Cn1cnc(CCN)c1 the “activity change, negative = inhibition” value was -9.72% (inactive). With CN[C@@H]1C[C@@H](c2ccc(Cl)c(Cl)c2)c2ccccc21 the “activity change, negative = inhibition” value was -3.61% (inactive). Cc1c(C(=O)c2cccc3ccccc23)c2cccc3c2n1[C@H](CN1CCOCC1)CO3 was tested, and the “activity change, negative = inhibition” value was 37.4% (inactive). For Clc1ccc(C(c2ccc(Cl)cc2)n2cc[n+](CC(OCc3ccc(Cl)cc3Cl)c3ccc(Cl)cc3Cl)c2)cc1 (stereo not given), the Potency was 31.6 µM (active). With CC(C)NC(C)Cc1ccc(I)cc1 (stereo not given) the “activity change, negative = inhibition” value was 0.161% (inactive). For NC(=O)CN1CC(O)CC1=O (stereo not given), the “activity change, negative = inhibition” value was -1.93% (inactive).
